The structures appear in SMILES notation. Inconclusive results are not listed. Active and inactive are the calls of the source. How the source made its calls: active means hit-call score of the fitted dose curve at least 0.9, where 1 is the maximum; inconclusive means response in the unintended direction; inactive means score below 0.9.

Sequence of Nuclear receptor subfamily 1 group I member 3 (Homo sapiens) (Q14994 whole entry, looked up): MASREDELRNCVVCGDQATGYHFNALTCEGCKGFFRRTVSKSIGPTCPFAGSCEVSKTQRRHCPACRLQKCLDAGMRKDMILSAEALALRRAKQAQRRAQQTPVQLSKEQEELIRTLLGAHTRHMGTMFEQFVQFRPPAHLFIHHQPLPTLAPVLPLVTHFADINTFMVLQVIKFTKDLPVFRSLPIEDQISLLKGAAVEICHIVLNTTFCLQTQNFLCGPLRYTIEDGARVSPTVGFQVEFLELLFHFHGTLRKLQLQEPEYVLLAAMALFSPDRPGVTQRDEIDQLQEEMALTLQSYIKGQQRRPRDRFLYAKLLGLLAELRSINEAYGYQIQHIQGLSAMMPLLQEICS

The assay has as its target Nuclear receptor subfamily 1 group I member 3 (Homo sapiens) (UniProt Q14994). The assay can be described thus: ATG_CAR_TRANS: Attagene TRANS-FACTORIAL HepG2 Assay for human Constitutive Androstane Receptor (CAR) (AID 2282969).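 Further: activators raise reporter mRNA above DMSO so AC50 marks induction.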 To be noted: HepG2 Attagene TRANS-FACTORIAL CAR reporter. The protocol: ATG_TRANS is a cell-based, multiplexed-readout assay that uses HepG2, a human liver cell line, with measurements taken at 24 hours after chemical dosing in a 24-well plate.ATG_CAR_TRANS is one of 30 assay component(s) measured or calculated from the ATG_TRANS assay. It is designed to make measurements of mRNA induction, a form of inducible reporter, as detected with fluorescence intensity signals by Reverse transcription polymerase chain reaction (RT-PCR) and Capillary electrophoresis technology.Data from the assay component ATG_CAR_TRANS was analyzed into 1 assay endpoint. This assay endpoint, ATG_CAR_TRANS, was analyzed in the positive analysis fitting direction relative to DMSO as the negative control and baseline of activity. Using a type of inducible reporter, measures of mRNA for gain-of-signal activity can be used to understand the reporter gene at the transcription factor-level as they relate to the gene NR1I3. Furthermore, this assay endpoint can be referred to as a primary readout, because this assay has produced multiple assay endpoints where this one serves a reporter gene function. To generalize the intended target to other relatable targets, this assay endpoint is annotated to the nuclear receptor intended target family, where the subfamily is non-steroidal.
Human liver HepG2 cells are transiently transfected with multiple reporter transcription units (MRTUs) in 6-well plates using FuGene 6 reagent (Roche; 3 ml FuGene/1 mg DNA). The MRTU constructs are regulated by a cis-regulating element (promoter). […] A major difference between the CIS and TRANS system is that in CIS activities of endogenous TFs are measured, whereas the TRANS assay evaluates changes in activities of exogenous, chimeric NR-Gal4 proteins. […] At the end of 24 hour incubation, total RNA was isolated using TriZol reagent (Invitrogen). The isolated RNA is then reverse-transcribed using oligo(dT) primer and Mo-MLV reverse transcriptase (Invitrogen) with DNAse I (Ambion) treatment for 30 min. The one-tenth of the produced cDNA was amplified by PCR using Taq DNA polymerase (Invitrogen) and two reporter sequence-specific primers. The PCR products were fluorescently labeled by primer extension with 6-arboxyfluorescein (6-FAM) 5'-labeled reporter sequence-specific primer (2 min at 95 C, 20 s at 68 C and 10 min at 72 C) and these products were digested with 5U of HpaI (New England Biolabs) for 2h at 37 C. The fragments were purified using Qiaquick PCR columns (Qiagen), analyzed on an ABI 3130xL genetic analyzer (Applied Biosystems) with peak positions identified by using a set of X-rhodamine (ROX)-labeled MapMarker1000 molecular weight standards (BioVentures). The raw capillary electrophoresis data was processed using Attagraph software (Attagene).
As for `CC1(C)C(C=C(Cl)Cl)C1C(=O)OCc1cccc(Oc2ccccc2)c1` (centres undefined), the molecule was called inactive.
Next, `CCC(C)OC(=O)N1CCCCC1CCO` (centres undefined): “inactive”.
For the molecule `CCOC(=O)C(C)Oc1ccc(Oc2cnc3cc(Cl)ccc3n2)cc1` (centres undefined), the result was inactive.
Take `CCN(Cc1c(F)cccc1Cl)c1c([N+](=O)[O-])cc(C(F)(F)F)cc1[N+](=O)[O-]`: the outcome was inactive.
Take `CCOC(=O)[C@H](C)Oc1ccc(Oc2nc3ccc(Cl)cc3o2)cc1`: the call was inactive.
Next, `CCOC(=O)NCCOc1ccc(Oc2ccccc2)cc1`: “inactive”.
In the case of `c1ccc(Nc2ccccc2)cc1`, the molecule was classed as inactive.
Regarding `O=C(c1ccc(O)cc1O)c1ccc(O)cc1O`, the outcome was inactive.
Next, `CCCCOC(=O)C(C)Oc1ccc(Oc2ccc(C(F)(F)F)cn2)cc1` (centres undefined): “inactive”.
Take `N#CSCSc1nc2ccccc2s1`: the molecule was called inactive.
For `CC(=O)S[C@@H]1CC2=CC(=O)CC[C@]2(C)[C@H]2CC[C@@]3(C)[C@@H](CC[C@@]34CCC(=O)O4)[C@H]12` the value was “inactive”; for `CCNc1nc(N)nc(Cl)n1`, “inactive”; for `O=C(O)C1(C(=O)Nc2ccc(Cl)cc2Cl)CC1`, “inactive”.
Regarding `CCOC(=O)C(C)Oc1ccc(Oc2nc3ccc(Cl)cc3o2)cc1` (centres undefined), the call was inactive.
Next, `COCCO`: “inactive”; `CCCN(CCC)C(=O)SCC`: “inactive”.
For the molecule `CCOC(=O)c1ccc(O)cc1`, the molecule was called inactive.
Next, `COC(=O)c1ccc(CNS(C)(=O)=O)cc1S(=O)(=O)NC(=O)Nc1nc(OC)cc(OC)n1`: “inactive”; `COc1c(Cl)ccc(Cl)c1C(=O)O`: “inactive”; `CN(C)C(=O)Nc1ccc(Cl)c(Cl)c1`: “inactive”.
For `CCSC(=O)N(CC(C)C)CC(C)C`, the molecule was classed as inactive.
In the case of `CC(C)CCCCCCc1ccc(O)cc1`, the molecule was classed as inactive.
For `CC(C)(c1ccc(O)cc1)c1ccc(O)cc1` the value was “inactive”.
In the case of `COC(=O)c1cccc(C)c1S(=O)(=O)NC(=O)Nc1nc(OCC(F)(F)F)nc(N(C)C)n1`, the call was inactive.
Regarding `N[C@@H](Cc1cc(I)c(Oc2ccc(O)c(I)c2)c(I)c1)C(=O)O`, the molecule was classed as inactive.
For the molecule `CCCOC(=O)c1ccc(C(=O)OCCC)nc1`, the call was inactive.
Next, `CCCN(CCC)c1c([N+](=O)[O-])cc(C(F)(F)F)c(N)c1[N+](=O)[O-]`: “inactive”; `COC(=O)c1ccccc1S(=O)(=O)NC(=O)Nc1nc(OC(F)F)cc(OC(F)F)n1`: “inactive”; `CCCOC(=O)NCCCN(C)C`: “inactive”.
Turning to `CCC(O)=C1C(=O)CC(C(=O)O)CC1=O` (centres undefined), the call was inactive.
Next, `CCCCC(CC)COC(=O)c1ccccc1C(=O)O` (centres undefined): “inactive”.
With `O=C(c1ccccc1)C1CCCCC1`, the molecule was classed as inactive.
For `CCCCOC(=O)[C@@H](C)Oc1ccc(Oc2ccc(C(F)(F)F)cn2)cc1` the value was “inactive”; for `OB(O)O`, “inactive”.
Consider `O=C(O)c1ccccc1`, for which the call was inactive.
Consider `COc1nc(C)nc(NC(=O)NS(=O)(=O)c2ccccc2OCCCl)n1`, for which the molecule was classed as inactive.
As for `CCCCOCCOCCOCc1cc2c(cc1CCC)OCO2`, the result was inactive.
Next, `C=CCOC(Cn1ccnc1)c1ccc(Cl)cc1Cl` (centres undefined): “inactive”.
As to `CCCCC(CC)CN1C(=O)C2C3C=CC(C3)C2C1=O` (centres undefined), the outcome was inactive.

The record behind these values is PubChem BioAssay (EPA / NIEHS).
